Measured values from PubChem BioAssay (Tox21).
Inconclusive results are not listed. The source made the active and inactive calls. Calls come from the whole dose curve; as a rule, active = well fitted cell-killing curve with a large enough effect in the repeat runs; inconclusive = weak or mixed curves, or effect the other way; inactive = no such curve, though single readings can be large or run the other way.

Assay: qHTS assay to identify small molecule antagonists of the glucocorticoid receptor (GR) signaling pathway - cell viability counter screen (AID 720693); note: nearly all actives have a fitted effect of over 55% in size
Conditions: GR-bla HeLa viability, CellTiter-Glo luminescence, 18 h, with 5 nM dexamethasone present; series mostly up to 58.5 µM; viability change, negative = cytotoxic: at the top concentration
Description: National Center for Advancing Translational Sciences [NCATS]
NIH Chemical Genomics Center [NCGC]
U.S. Environmental Protection Agency [EPA]
National Institutes of Environmental Health Sciences [NIEHS]
National Toxicology Program [NTP]
U.S. Food and Drug Administration [FDA]
The Glucocorticoid receptor (GR) is one of the members of the nuclear receptor family of ligand-dependent transcription factors. GR plays a critical role in carbohydrate, protein and lipid metabolisms and programmed cell death. CellSensor GR-bla HeLa cell line (Invitrogen) contains a beta-lactamase reporter gene under the control of the glucocorticoid response element stably integrated into HeLa cells, a cervical cancer cell line that expresses glucocorticoid receptor. The activation of the reporter gene under culture conditions can be detected by fluorescence intensity. This cell line has been used to screen the Tox21 10K compound library and to identify the compounds that inhibit the GR signaling. The cytotoxicity of the Tox21 compound library against the GR-bla HeLa cell line was tested in parallel by measuring the cell viability using CellTiter-Glo assay in the same wells.
Tox21 Assay Protocol Summary:
The GR-bla HeLa cells were dispensed at 1500 cells/5 ul/well in 1536-well black wall/clear bottom plates using a Multidrop Combi (ThermoFisher Scientific, Waltham, MA) dispenser. After the assay plates were incubated at a 37 C/5% CO2 incubator for 4 hours, 23 nL of compounds dissolved in DMSO, positive controls or DMSO only was transferred to the assay plate by a pintool station (Kalypsys, San Diego, CA), followed by addition of 1 uL of dexamethasone (5 nM, final concentration in the well). The plates were incubated at 37 C for 18 hours. After 1 uL of LiveBLAzerTM B/G FRET substrate was added using a Flying Reagent Dispenser (Aurora Discovery, San Diego, CA), the plates were incubated at room temperature (RT) for 2 hours, and fluorescence intensity was measured by an Envision plate reader (PerkinElmer, Shelton, CT). After measurement of bla assay, 3 ul CellTiter-Glo (Promega, Madison, WI) was added to measure the cytotoxicity and the plates were then incubated at RT for 30 min. The luminescence was measured using a ViewLux (Perkin Elmer) plate reader.
% is set by controls: 0 for no effect and ±100 for the full control effect.

Question: Which “viability change, negative = cytotoxic” value does the source give for `CC(C)(O)C(=O)c1ccc(OCCO)cc1` here?
Answer: The value was 15.5% (inactive).

Question: Which “viability change, negative = cytotoxic” value does the source give for `OCC(O)[C@@H](O)[C@H](O)[C@H](O)CO[C@H]1O[C@H](CO)[C@@H](O)[C@H](O)[C@H]1O` (stereo not given in full) here?
Answer: Its value is -19.1% (inactive).

Question: Which “viability change, negative = cytotoxic” value does the source give for `CO[Si](OC)(OC)OC` here?
Answer: The value was -11.7% (inactive).

Question: Which “viability change, negative = cytotoxic” value does the source give for `CN(C)N=Nc1ccccc1` here?
Answer: The value was 2.5% (inactive).

Question: With `NC(=O)Nc1nc2ccccc2[nH]1` as the molecule, how does the “viability change, negative = cytotoxic” value read?
Answer: The value was 16.8% (inactive).

Question: For `O=C1OC(=O)c2cc([N+](=O)[O-])ccc21`, which “viability change, negative = cytotoxic” value is on record?
Answer: The value was -0.299% (inactive).

Question: With `CCCCCCOC(=O)CC(CC(=O)OCCCCCC)(OC(=O)CCC)C(=O)OCCCCCC` as the molecule, how does the “viability change, negative = cytotoxic” value read?
Answer: Its value is -7.33% (inactive).

Question: For `OC/C=C/c1ccccc1`, which outcome is on record?
Answer: Its outcome is “inactive”.

Question: With `CCCC(=O)O[C@]1(C(=O)CCl)[C@@H](C)C[C@H]2[C@@H]3CCC4=CC(=O)C=C[C@]4(C)[C@@]3(F)C(=O)C[C@@]21C` as the molecule, how does the “viability change, negative = cytotoxic” value read?
Answer: Its value is -4.02% (inactive).

Question: For `c1ccc2cnncc2c1`, which “viability change, negative = cytotoxic” value is on record?
Answer: The value was -2.09% (inactive).

Question: For `CC1=CCC2C(C1)C2(C)C` (stereo not given), which “viability change, negative = cytotoxic” value is on record?
Answer: Its value is 6.19% (inactive).

Question: With `CC(=O)NC(Cc1ccccc1)C(=O)O` (stereo not given) as the molecule, how does the “viability change, negative = cytotoxic” value read?
Answer: The value was -1.18% (inactive).

Question: With `CC(C)[C@H](N)C(=O)OCCOCn1cnc2c(=O)[nH]c(N)nc21` as the molecule, how does the “viability change, negative = cytotoxic” value read?
Answer: The value was -9.69% (inactive).

Question: With `COc1cc(CCC(C)=O)ccc1O` as the molecule, how does the “viability change, negative = cytotoxic” value read?
Answer: Its value is -0.842% (inactive).

Question: Which “viability change, negative = cytotoxic” value does the source give for `Cc1ccc(N)cc1[N+](=O)[O-]` here?
Answer: The value was 0.305% [at 78.9 µM] (inactive).

Question: Which “viability change, negative = cytotoxic” value does the source give for `C1CCCCCCCCCCC1` here?
Answer: The value was -3.35% [at 27 µM] (inactive).

Question: With `CC(C)N1C(=O)c2ccccc2C1=O` as the molecule, how does the “viability change, negative = cytotoxic” value read?
Answer: Its value is 0.408% (inactive).

Question: For `CCCCc1ccc(N)cc1`, which “viability change, negative = cytotoxic” value is on record?
Answer: Its value is 11.1% (inactive).

Question: For `C=C(C)[C@H]1CC=C(C)CC1`, which “viability change, negative = cytotoxic” value is on record?
Answer: Its value is 3.68% (inactive).

Question: With `CC(C)=CCC/C(C)=C/C(=O)O` as the molecule, how does the “viability change, negative = cytotoxic” value read?
Answer: The value was 9.21% (inactive).

Question: With `Fc1ccccc1-c1ccccc1` as the molecule, how does the “viability change, negative = cytotoxic” value read?
Answer: Its value is -6.66% [at 78.9 µM] (inactive).

Question: With `C=CCOCC(O)CS(=O)(=O)O` (stereo not given) as the molecule, how does the “viability change, negative = cytotoxic” value read?
Answer: The value was -7.75% [at 78.9 µM] (inactive).

Question: For `C1COCCO1`, which “viability change, negative = cytotoxic” value is on record?
Answer: Its value is -2.18% [at 78.9 µM] (inactive).

Question: For `CCN1CCCC1CNC(=O)c1cc(S(N)(=O)=O)ccc1OC` (stereo not given), which “viability change, negative = cytotoxic” value is on record?
Answer: The value was 0.482% (inactive).

Question: For `CC(=O)N[C@@H](CCC(N)=O)C(=O)O`, which “viability change, negative = cytotoxic” value is on record?
Answer: The value was -0.731% (inactive).

Question: Which “viability change, negative = cytotoxic” value does the source give for `COc1nc(C)nc(N)n1` here?
Answer: The value was -3.89% (inactive).

Question: For `CSc1ccc(C=O)cc1`, which “viability change, negative = cytotoxic” value is on record?
Answer: Its value is 0.671% (inactive).

Question: Which “viability change, negative = cytotoxic” value does the source give for `NC(=O)c1ncn([C@@H]2O[C@H](CO)[C@@H](O)[C@H]2O)c1N` here?
Answer: The value was 7.47% (inactive).

Question: For `NS(=O)(=O)c1cc(C2(O)NC(=O)c3ccccc32)ccc1Cl` (stereo not given), which “viability change, negative = cytotoxic” value is on record?
Answer: The value was -1.09% [at 27 µM] (inactive).

Question: Which “viability change, negative = cytotoxic” value does the source give for `NC(CS)C(=O)O` (stereo not given) here?
Answer: The value was -13.1% (inactive).

Question: For `N#CCN(CC#N)CCN(CC#N)CC#N`, which “viability change, negative = cytotoxic” value is on record?
Answer: The value was -5.69% (inactive).

Question: For `CCCCCCOC(=O)c1ccccc1O`, which “viability change, negative = cytotoxic” value is on record?
Answer: The value was -0.231% (inactive).

Question: For `C[C@H]1O[C@@H](n2cc(F)c(=O)[nH]c2=O)[C@H](O)[C@@H]1O`, which “viability change, negative = cytotoxic” value is on record?
Answer: Its value is -7.68% (inactive).

Question: For `CCCCc1ccc2cccc(S(=O)(=O)O)c2c1`, which “viability change, negative = cytotoxic” value is on record?
Answer: Its value is 15.5% (inactive).

Question: For `Cc1cc(C)cc(OCC2CNC(=O)O2)c1` (stereo not given), which “viability change, negative = cytotoxic” value is on record?
Answer: The value was 9.19% (inactive).

Question: With `CCCCC1CCCCC(=O)O1` (stereo not given) as the molecule, how does the “viability change, negative = cytotoxic” value read?
Answer: Its value is -0.582% (inactive).

Question: Which “viability change, negative = cytotoxic” value does the source give for `CCCOCC(C)OCC(C)O` (stereo not given) here?
Answer: Its value is 26% [at 78.9 µM] (inactive).

Question: For `Cc1ncc(CSSCc2cnc(C)c(O)c2CO)c(CO)c1O`, which “viability change, negative = cytotoxic” value is on record?
Answer: Its value is -2.04% (inactive).

Question: Which “viability change, negative = cytotoxic” value does the source give for `C=CCn1c(=O)n([C@@H]2O[C@H](CO)[C@@H](O)[C@H]2O)c2nc(N)[nH]c(=O)c21` here?
Answer: Its value is -2.04% (inactive).

Question: For `C[N+](C)(C)CC[N+]1(C)Cc2c(Cl)c(Cl)c(Cl)c(Cl)c2C1`, which “viability change, negative = cytotoxic” value is on record?
Answer: The value was 2.06% (inactive).
